# Compound activity: PubChem BioAssay, Sanford-Burnham Center for Chemical Genomics
# FAS TE block: FAS thioesterase domain inhibitors, primary screen, biochemical, fluorescence intensity, uHTS; Fatty acid synthase (Homo sapiens), P49327; recombinant FAS-TE, OMFH fluorogenic substrate, fluorescence endpoint; inhibition, % at 15 µM; 360,000 tested, 0.67% active; AID 602261, 2012;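 active means compounds whose normalised, plate-corrected inhibition of enzyme fluorescence in the single-dose primary screen is 50% or more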;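 further: 0% = DMSO with enzyme and 100% = substrate without enzyme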
# NPR1 activator: GC-A stimulated cGMP production enhancers – HEK293 GC-A cells, cGMP TR-FRET, EC30 ANP, primary screen. Atrial natriuretic peptide receptor 1 (Homo sapiens), P16066. 0% at EC30 ANP, 100% saturating ANP. activation, % at 10 µM. 370,000 tested, 0.14% active; in the data active means activation above about 40%
# A3G deaminase: APOBEC3G DNA deaminase inhibitors, primary screen, biochemical, fluorescence, single-stranded DNA substrate, uHTS. recombinant A3G, ssDNA deamination FAM/TAMRA fluorescence. inhibition, % at 20 µM. 330,000 tested, 0.28% active. AID 493012, 2011;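 active means inhibition of at least 40% at 20 µM, with no more than 30% in the related APOBEC3A deaminase screen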;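 further: plate controls were DMSO wells with A3G for no effect and wells lacking A3G enzyme for full effect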
# Target sequence (Q9HC16 whole entry, looked up): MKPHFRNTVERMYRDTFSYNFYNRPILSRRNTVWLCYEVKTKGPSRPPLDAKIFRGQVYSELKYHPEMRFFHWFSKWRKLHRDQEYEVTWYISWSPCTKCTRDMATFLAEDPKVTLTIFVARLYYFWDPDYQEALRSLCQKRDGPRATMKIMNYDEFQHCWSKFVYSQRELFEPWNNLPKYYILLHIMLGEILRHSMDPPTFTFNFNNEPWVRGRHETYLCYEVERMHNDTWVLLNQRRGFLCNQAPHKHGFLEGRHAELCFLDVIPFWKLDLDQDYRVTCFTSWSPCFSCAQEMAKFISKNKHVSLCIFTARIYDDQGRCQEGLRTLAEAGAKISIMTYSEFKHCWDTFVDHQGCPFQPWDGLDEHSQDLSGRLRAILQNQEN
# GC-B act: human GC-B receptor activators, primary screen, HEK293 GC-B cells, cGMP TR-FRET, EC30 CNP; Atrial natriuretic peptide receptor 2 (Homo sapiens), P20594; 0% at EC30 CNP, 100% saturating CNP; 370,000 tested, 0.11% active; activation, % at 10 µM;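 active means activation at 10 µM reaching about 35% in either raw or pattern-adjusted values, limit read from the data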
# APOBEC3A inh: APOBEC3A ssDNA deaminase inhibitors, primary screen, selectivity assay for APOBEC3G inhibitor project, biochemical, FAM/TAMRA oligo cleavage fluorescence | recombinant A3A, FAM/TAMRA ssDNA deamination fluorescence | inhibition, % at 20 µM | 330,000 tested, 0.41% active | AID 493011, 2011;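 active means at least 40% inhibition at 20 µM here, with at most 30% in a related deaminase screen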;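 further: plate controls were A3A with DMSO for no effect and wells lacking A3A enzyme for full effect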
# FAS-TE inh conf: FAS thioesterase domain inhibitors, confirmation, biochemical, fluorescence intensity, single concentration. shares compounds with FAS TE block. recombinant FAS-TE, OMFH fluorogenic substrate. inhibition, % at 15 µM. 2,300 tested, 45% active. AID 624325, 2012;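 active means compounds inhibiting the enzyme by at least 50% at 15 µM in any one of the replicates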;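 further: 0% = enzyme with DMSO only and 100% = wells lacking enzyme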
# * = called active by the depositor; . = no result given. In the library only some 1.4% were active in any assay of this set; here they are far more common.
SMILES,FAS TE block,NPR1 activator,A3G deaminase,GC-B act,APOBEC3A inh,FAS-TE inh conf
O=S(=O)(c1ccccc1)n1ccc(-c2cnc(-c3ccccc3)s2)n1,62.9*,-4.3,0.9,-6.1,-0.3,58.4*
CC(C)C[C@H]1COc2cccc(F)c2S(=O)(=O)N1Cc1cn(Cc2ccc(C(F)(F)F)cc2)nn1,.,2.9,.,5.9,.,.
CCOC(=O)[C@@H]1[C@H]2COc3ccc(Br)cc3[C@H]2N2C(=O)N(c3ccc(C)cc3)C(=O)[C@]12C,60.0*,-1.2,-13.2,3.0,-1.9,26.2
O=[N+]([O-])c1ccc(S(=O)(=O)Nc2ccc(-c3ccccc3)cc2)cc1,70.2*,3.9,.,-1.4,.,70.2*
COC(=O)[C@]12C[C@H](CC(=O)N3CCCC3)C(=O)N(Cc3cccc4ccccc34)C1=C[C@H](C(C)(C)C)O[C@@H]2C,.,-3.1,.,0.2,.,.
O=c1oc(-c2cccnc2)nc2ccccc12,1.7,-0.1,4.8,-9.0,-3.6,.
O=C(CN1CCN(S(=O)(=O)c2ccccc2)CC1)Nc1ccc(Cl)c([N+](=O)[O-])c1,77.8*,-5.2,-5.3,-13.3,0.0,18.3
O=C(N/N=C/c1ccc(Br)o1)/C(=C/c1ccc([N+](=O)[O-])cc1)NC(=O)c1ccccc1,57.8*,-4.5,-1.1,-3.0,0.1,31.6*
CCOc1ccc(S(=O)(=O)N2CCC(C(=O)Nc3ccc(C)c(S(=O)(=O)N4CCOCC4)c3)CC2)cc1,51.7*,-0.8,.,-0.9,.,28.9
O=C(O)CC(NC(=O)CC(c1ccccc1)c1ccccc1)c1cccc([N+](=O)[O-])c1 (stereo not drawn),56.4*,-0.4,-6.7,6.9,-2.6,65.5*
CCOCCCn1c(=NC(=O)c2cccs2)c(C#N)cc2c(=O)n3cccc(C)c3nc21,55.0*,8.2,13.5,-7.7,0.6,9.7
Cc1ccc(Cn2cc(COC(=O)Nc3ccc(F)cc3)nn2)cc1,.,5.4,.,1.8,.,.
COc1cccc(-c2cc3nc4c(c(N5CCC6(CC5)OCCO6)n3n2)CCC4)c1,54.6*,-0.5,-4.4,0.7,-3.1,26.1
COc1ccc([N+](=O)[O-])cc1NC(=O)CSCc1ccccc1,62.4*,-1.3,-0.2,-2.0,-1.3,17.1
CN(CC(=O)Nc1ccc(Cl)c(C(F)(F)F)c1)C(=O)C1CC(=O)N(C2CCCC2)C1 (stereo not drawn),8.9,0.8,3.5,1.1,17.1,.
N[C@H](C(=O)Nc1ccc(Cl)cc1C(=O)c1ccc[nH]1)c1ccccc1,.,-8.2,.,-15.7,.,.
Cc1noc(C)c1NC(=O)Nc1cccc2c1O[C@H](CN(C)C(=O)Nc1ccc3c(c1)OCO3)[C@@H](C)CN([C@H](C)CO)C2=O,29.4,-2.5,-1.7,-1.0,-1.1,.
CCCN(CCC)CCN1CCN(C(=O)[C@H](CCc2ccccc2)NC(=O)[C@H]2O[C@@H](n3cnc4c(N)ncnc43)[C@H](O)[C@@H]2O)CC1,.,7.5,.,9.5,.,.
CCc1cccc2sc(N3CCN(C(=O)c4ccc([N+](=O)[O-])o4)CC3)nc12,51.5*,.,-11.0,.,-4.6,40.0*
O=C(N/N=C/c1ccco1)/C(=C/c1cccc([N+](=O)[O-])c1)NC(=O)c1ccccc1,47.8,-2.2,-4.0,-4.8,4.3,.
